# Bioassay records: PubChem BioAssay, National Center for Advancing Translational Sciences (NCATS)
# Sampled rows, rich in hits. Any-hit rate of the full collection: about 6.2%.
# KB-V1 MDR tox – qHTS assay for MDR1-selective chemotherapeutics: Primary screen using the drug-selected MDR subline cells KB-V1. KB-V1 MDR cells viability, CellTiter-Glo, 72 h. Potency, µM (doses to about 46.1 µM), hits mostly cytotoxic. hit rate 3.4% among 400,000. AID 1347076, 2019; also: % is scaled to controls: 0 for no effect and ±100 for the full control effect; nearly all actives have a fitted effect of over 60% in size
#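 Compound-treated KB-V1 multidrug-resistant cells, 72 h, 37 degrees C; viability by CellTiter-Glo. Fitted qHTS curves give the values.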
# KB-3-1 tox – qHTS assay for MDR1-selective chemotherapeutics: Primary screen using the parental adenocarcinoma cell KB-3-1; KB-3-1 viability, CellTiter-Glo ATP luminescence, 72 h; Potency, µM (top dose mostly 46.1 µM), actives largely listed as cytotoxic; hit rate 1.4% among 400,000; AID 1347075, 2019; also: % is scaled to controls: 0 for no effect and ±100 for the full control effect; nearly all actives have a fitted effect of over 60% in size
#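 Multi-concentration cytotoxicity screen in KB-3-1 cells grown in DMEM lacking phenol red with 10% FBS. After 72 h at 37 °C with compound, ATP-dependent luminescence was recorded.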
# HT1080 IDH1KD tx – qHTS for induction of synthetic lethality in tumor cells producing 2HG: qHTS for the HT-1080-IDH1KD cell line; HT-1080 IDH1 knockdown viability, ATP luminescence, 48 h; Potency, µM (titrated, usually from 46.1 µM), for inactives: at the highest dose activity, negative = toxicity, most hits filed as cytotoxic; hit rate 2% among 360,000;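 also: 0% = DMSO wells and -100% = cell-free medium wells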
#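 HT-1080-IDH1KD cells (IDH1 knocked down), 750/well in RPMI with 5% FBS, treated with compound 48 h at 37 degrees C. Viability by CellTiter-Glo luminescence, normalised to DMSO and no-cell wells; concentration-response curves classed.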
# ATXN2 expr inh – Primary qHTS for Inhibitors of ATXN expression | HEK-293 ATXN2-luciferase reporter, luminescence, 24 h | Potency, µM (highest dose often 57 µM), without a hit: at the highest dose activity change, negative = inhibition, usual class: inhibitors | hit rate 0.72% among 360,000 | AID 1745845, 2022; also: % is scaled to controls: 0 for no effect and ±100 for the full control effect; nearly all actives have a fitted effect of over 55% in size
#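 ATXN2-luciferase reporter cells (luciferase flanked by upstream and downstream ATXN2 gene portions) were treated 24 h at 37 °C with compounds at up to 57 uM. SteadyGlo luminescence gave expression; GF-AFC fluorescence gave viability.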
# S2 tox – Viability Counterscreen for Primary qHTS for Inhibitors of ATXN expression; S2 cells (HEK-293 line with an ATXN2-luciferase reporter) viability, CellTiter-Fluor protease fluorescence, 24 h; Potency, µM (doses to about 56.7 µM), usual class: cytotoxic; hit rate 0.49% among 400,000; AID 651635, 2014; also: nearly all actives have a fitted effect of over 40% in size
# HT1080-NT tox – qHTS for induction of synthetic lethality in tumor cells producing 2HG: qHTS for the HT-1080-NT fibrosarcoma cell line; hit rate 1.6% among 360,000; HT-1080-NT fibrosarcoma viability, CellTiter-Glo ATP luminescence, 48 h; Potency, µM (titrated, usually from 46.1 µM), for inactives: at the top dose activity, negative = less viability, most hits filed as cytotoxic;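 also: NT is the 2HG producing partner of a matched IDH1 knockdown line; 0% = DMSO-treated cells and -100% = media-only wells without cells; nearly all actives have a fitted effect of over 55% in size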
#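 Compounds were tested in concentration-response format on HT-1080-NT cells for 48 hours at 37 degrees C. Cell viability came from CellTiter-Glo luminescence; curves were classified by r2, response magnitude and activity.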
# * hit, by the source's call; i = inactive; ? = inconclusive; nt = no result given; [ ] = dose if it differs, or a comment. Calls follow the shape of the dose curve; as a rule, active = well fitted curve in the direction sought with a large enough effect; inconclusive = small, poorly fitted or top-dose-only effect, or another doubt; inactive = no such curve, though single readings can be large; an effect the other way counts as inactive or inconclusive. Potency is read from the fitted curve at half-maximal effect.
SMILES,KB-V1 MDR tox,KB-3-1 tox,HT1080 IDH1KD tx,ATXN2 expr inh,S2 tox,HT1080-NT tox
O=C1CCCCC(=O)N(c2ccccc2)c2ccccc21,18µM*,i,-11%,-5%,i,-15%
Oc1ccccc1C(Nc1nccs1)c1ccc2cccnc2c1O (stereo unspecified),12µM*,2.3µM*,7.3µM*,7.1µM*,i,?
CCCOc1ccccc1C1NC(=O)NC(C)=C1C(=O)OCCOC (stereo unspecified),i,i,6%,0%,i,9%
CC(C)(C)c1ccc(C(=O)NC(=S)NNC(=O)c2cccs2)cc1,?,2.6µM*,?,9%,i,?
O=C1NC[C@@H](CCCCN2CCN(CCC3CCCCC3)C(=O)C2=O)N(CC2CCCCC2)C1=O,i,i,2%,-4%,i,13%
CCCCSc1nc(CCC)cc(=O)[nH]1,i,i,18%,-3%,i,1%
CC(=O)Oc1ccc2c(c1)C(=O)CCCCCC(=O)O2,i,?,-6%,nt,i,-4%
COc1ccc(NC(=O)CCc2ccccc2)cc1NC(=O)c1ccco1,7.3µM*,i,-11%,-7%,i,-26%
O=C1c2ccccc2C(=O)c2c1ncn2-c1ccccc1,21µM*,?,-18%,0%,?,?
c1ccc2c(c1)Cc1cc(CN3CCOCC3)ccc1-2,21µM*,i,-5%,47%,i,19%
OC(CNc1ccnc2cc(Cl)ccc12)CNC1CCCCC1 (stereo unspecified),?,?,21µM*,32µM*,nt,21µM*
Cc1ccc2c(CC(=O)Nc3cccc(C(F)(F)F)c3)coc2c1,i,i,nt,?,i,nt
Cc1cc[n+](C)c2ccccc12,i,i,nt,nt,nt,nt
Cn1c(Oc2ccc(F)cc2)nc2c1c(=O)n(Cc1ccccc1Cl)c(=O)n2C,10µM*,?,nt,-2%,i,nt
Cc1c(C(=O)Nc2cccc(Cl)c2)oc2ccc(S(=O)(=O)N3CCC4(CC3)OCCO4)cc12,4.1µM*,?,-2%,-21%,i,-3%
CC(=O)Nc1ccccc1-c1nc(CNC(=O)c2ccc(-n3cccn3)cc2)c(C)o1,nt,nt,nt,nt,i,nt
Cc1nnc2sc(-c3cccc4ccccc34)nn12,5.2µM*,7.3µM*,5%,1%,i,8%
CCCCC(=O)NC(c1cccs1)c1cc(Cl)c2cccnc2c1O (stereo unspecified),?,?,?,nt,i,?
C(=N\Nc1nc2ccccc2[nH]1)/c1ccc2ncccc2c1,?,1µM*,0.73µM*,?,i,0.65µM*
COc1cccc(NC(=O)N2CCCC2)c1,i,i,6%,nt,i,17%
CC(C)Cn1cc(NC(=O)NCc2ccccc2Cl)c2ccccc2c1=O,i,i,nt,5%,i,nt
CNC(=O)c1ccc(C)c(-n2c(C)cc(OCc3ccc(F)cc3F)c(Br)c2=O)c1,nt,nt,nt,1%,nt,nt
Cc1onc(-c2ccccc2)c1C(=O)N[C@@H]1C(=O)N2[C@@H](C(=O)O)C(C)(C)S[C@@H]12,nt,nt,nt,5%,i,nt
CC(C)C(=O)NC(NC(=S)Nc1cccc2cccnc12)C(Cl)(Cl)Cl (stereo unspecified),23µM*,i,-8%,-13%,i,-8%
CCOc1cccc(/C=C(\C#N)C(=O)NC2CC2)c1,i,i,19%,nt,i,9%
SMILES,KB-V1 MDR tox,KB-3-1 tox,HT1080 IDH1KD tx,ATXN2 expr inh,S2 tox,HT1080-NT tox
COc1ccc(-n2cnc3cc(NC(=O)c4ccco4)ccc32)cc1,16µM*,?,-15%,17%,i,13%
CCCC1=C(C(=O)OCC)C(/C=C/c2ccccc2)n2ncnc2N1 (stereo unspecified),?,8.9µM*,11µM*,-24%,i,22µM*
Cc1nc2nc(C)c(NS(=O)(=O)c3ccc(F)cc3)c(=O)n2[nH]1,i,i,nt,12%,i,nt
COc1cc(=O)n2c(c1C(=O)N(C)Cc1ccsc1)CCN(Cc1c(C)nn(C)c1Cl)CC2,nt,nt,nt,nt,i,nt
CCCCN(CCCC)CC(O)c1cc(Cl)cc2c1-c1ccc(Cl)cc1C2=Cc1ccc(Cl)cc1 (stereo unspecified),21µM*,?,nt,-12%,nt,nt
Cc1ccc(N=Cc2nc(/C=C/c3cccc([N+](=O)[O-])c3)oc2O)cc1,16µM*,i,7%,?,nt,22%
C[C@H](CO)N1C[C@H](C)[C@@H](CN(C)Cc2ccccc2)Oc2c(NC(=O)C3CCCCC3)cccc2C1=O,?,?,-19%,?,20µM*,-20%
Cc1oc(-c2cccc(Cl)c2)nc1CN1CCC(C(=O)NC(C)C)CC1,i,i,nt,5%,i,nt
CCc1cccc(C)c1NS(=O)(=O)c1cc2[nH]c(=O)c(=O)[nH]c2cc1C,?,i,nt,15%,?,nt
CN(C)c1ccc(/C=N/NC(=O)c2ccccc2Cl)cc1,?,?,8.2µM*,15%,i,12µM*
COc1ccc(-c2noc(-c3ccccc3C(=O)Nc3cccnc3)n2)cc1OC,i,i,1%,7%,?,-2%
Cc1ccc(NS(=O)(=O)c2ccc(NC(=O)C3CCCO3)cc2)cc1 (stereo unspecified),13µM*,i,-8%,-18%,i,-12%
Cc1cc(C)cc(Cn2cc(CN3CC(N4CCN(CCN(C)C)CC4)CS3(=O)=O)nn2)c1 (stereo unspecified),i,i,5%,10%,i,13%
COc1ccc2c(c1)c(CC(=O)Nc1nnc(C3CC3)s1)c(C)n2C(=O)c1ccc(Cl)cc1,?,?,?,-3%,?,23µM*
Cc1cc(C(=O)COC(=O)c2ccc(Cl)c(S(N)(=O)=O)c2)c(C)n1C1CC1,i,i,3%,84%,?,0%
C=C(/C=C/c1ccc(N(C)C)cc1)c1nc2ccccc2s1,?,i,nt,nt,nt,nt
CCc1ccc(NC(=O)[C@H](Cc2ccccc2)N2Cc3ccccc3C2=O)cc1,i,i,nt,4%,i,nt
CC(C)(C)C1=CC(=O)C(=O)C(C(C)(C)C)=C1,13µM*,i,?,nt,13µM*,?
